“And” between values parts separate entries of the source, which are not always exact repeats. Equal values may be shown once. A number with no mark means an inactive call. Records with an inconclusive call do not appear. Where a call stands in place of a potency, no number is given. The source made the active and inactive calls. Unless noted, the call rests on the fitted dose curve; in most records, active means well fitted curve in the direction sought with a large enough effect in the repeat runs; inconclusive means weak or mixed curves; inactive means no such curve, though single readings can be large; an effect the other way counts as inactive or inconclusive.
Tests used:
[1] = qHTS assay for identifying genotoxic compounds that show differential cytotoxicity against isogenic chicken DT40 cell lines with known DNA damage response pathways - Rev3 mutant cell line (AID 743014); further: nearly all actives have a fitted effect of over 55% in size; further: potency means the concentration at half of the fitted maximal effect
[2] = qHTS assay for identifying genotoxic compounds that show differential cytotoxicity against isogenic chicken DT40 cell lines with known DNA damage response pathways - Rad54/Ku70 mutant cell line (AID 743015); further: nearly all actives have a fitted effect of over 60% in size; further: potency means the concentration at half of the fitted maximal effect
[3] = qHTS assay to identify small molecule antagonists of the androgen receptor (AR) signaling pathway - cell viability counter screen (AID 743033; further: nearly all actives have a fitted effect of over 45% in size; further: potency means the concentration at half of the fitted maximal effect)
[4] = target: Androgen receptor (Homo sapiens) (UniProt P10275); assay: qHTS assay to identify small molecule antagonists of the androgen receptor (AR) signaling pathway (AID 743035; active means well fitted inhibition curve with a large enough effect in the signal ratio in the repeat runs, not every such curve was filed as active; the % refers to the signal ratio; further: potency means the concentration at half of the fitted maximal effect)
Chain of Androgen receptor (Homo sapiens) (P10275 whole entry, looked up): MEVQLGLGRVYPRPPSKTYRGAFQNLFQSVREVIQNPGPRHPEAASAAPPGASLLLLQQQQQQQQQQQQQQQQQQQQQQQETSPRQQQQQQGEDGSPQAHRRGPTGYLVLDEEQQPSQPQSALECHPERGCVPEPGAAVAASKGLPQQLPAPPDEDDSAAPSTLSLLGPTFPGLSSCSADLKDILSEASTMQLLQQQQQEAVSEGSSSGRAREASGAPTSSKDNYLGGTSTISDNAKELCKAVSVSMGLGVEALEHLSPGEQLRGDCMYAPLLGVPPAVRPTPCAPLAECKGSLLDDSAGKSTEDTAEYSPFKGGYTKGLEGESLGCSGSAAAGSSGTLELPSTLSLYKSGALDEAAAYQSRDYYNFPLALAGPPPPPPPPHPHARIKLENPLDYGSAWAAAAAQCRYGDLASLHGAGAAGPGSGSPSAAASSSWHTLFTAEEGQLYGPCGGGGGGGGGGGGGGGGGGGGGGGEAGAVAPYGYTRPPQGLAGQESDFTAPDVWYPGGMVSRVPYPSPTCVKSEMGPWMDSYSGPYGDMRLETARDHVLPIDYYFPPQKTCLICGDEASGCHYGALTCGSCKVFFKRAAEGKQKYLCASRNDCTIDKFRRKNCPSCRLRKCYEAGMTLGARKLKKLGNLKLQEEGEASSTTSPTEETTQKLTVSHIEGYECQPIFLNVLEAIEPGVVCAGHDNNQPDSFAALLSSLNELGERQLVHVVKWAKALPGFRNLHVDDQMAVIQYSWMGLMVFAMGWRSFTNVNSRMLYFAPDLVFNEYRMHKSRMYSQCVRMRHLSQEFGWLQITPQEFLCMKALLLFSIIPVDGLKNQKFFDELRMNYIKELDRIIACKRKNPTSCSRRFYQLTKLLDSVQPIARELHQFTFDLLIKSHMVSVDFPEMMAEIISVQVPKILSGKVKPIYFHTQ
In short: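 AR-bla HEK293 reporter cells; 4 h settle at 37C/5% CO2; compound + R1881 agonist, 16 h at 37C; LiveBLAzer B/G FRET substrate 2 h RT; fluorescence intensity read. qHTS format.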

[5] = target: Androgen receptor (Homo sapiens) (UniProt P10275); assay: qHTS assay to identify small molecule agonists of the androgen receptor (AR) signaling pathway using the MDA cell line (AID 743040; further: nearly all actives have a fitted effect of over 20% in size)
In short: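 Agonist activity is measured as luciferase luminescence in human MDA-kb2 cells whose MMTV reporter responds to both AR and GR. Compounds in DMSO incubate 16 h at 37C, 0% CO2, and ONE-Glo is read after 30 min.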

[6] = qHTS assay to identify small molecule antagonists of the androgen receptor (AR) signaling pathway using the MDA cell line - cell viability counter screen (AID 743041; further: nearly all actives have a fitted effect of over 45% in size; further: potency means the concentration at half of the fitted maximal effect)
In short: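 qHTS viability read-out; MDA-kb2 AR-luc; R1881-stimulated; 16 h exposure at 37C, 0% CO2; CellTiter-Fluor, 30 min; fluorescence intensity.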

[7] = qHTS assay for identifying genotoxic compounds that show differential cytotoxicity against isogenic chicken DT40 cell lines with known DNA damage response pathways - wild type cell line (AID 743012); further: nearly all actives have a fitted effect of over 60% in size; further: potency means the concentration at half of the fitted maximal effect
In short: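 CellTiter-Glo luminescence readout of viability in wild type DT40 cells after 40 h compound exposure at 37 C/5% CO2; 300 cells/well; reagent incubated 30 min at room temperature before reading.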

[8] = target: Androgen receptor (Homo sapiens) (UniProt P10275); assay: qHTS assay to identify small molecule agonists of the androgen receptor (AR) signaling pathway (AID 743036; active means well fitted activation curve with a large enough effect in the signal ratio in the repeat runs, with a control signal flat, not every such curve was filed as active; the % refers to the signal ratio)
In short: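 Fluorescence from a beta-lactamase FRET substrate served as read-out in AR-UAS-bla GripTite HEK293 cells. Cells were treated with DMSO-dissolved compounds for 16 h at 37C, then with LiveBLAzer B/G substrate for 2 h at room temperature.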

N#Cc1c[nH]cc1-c1cccc2c1OC(F)(F)O2
Potency [1]: 8.63 µM (active) | Potency [2]: 13.7 µM (active)

CCCCCCC[CH2][Sn]([Cl])([Cl])[CH2]CCCCCCC
Potency [1]: inactive | Potency [2]: inactive | Potency [3]: inactive | Potency [4]: 21.9 µM (active) | outcome [5]: inactive | Potency [6]: inactive

CC(=O)[O-].CC(=O)[O-].O.O.O.[Pb+2]
Potency [7]: inactive | Potency [1]: inactive | Potency [3]: inactive

CC(Cc1ccc2c(c1)OCO2)NO (stereo not drawn)
Potency [1]: inactive | Potency [2]: inactive | Potency [3]: inactive | Potency [6]: inactive

CNC(=O)Oc1cc(C)cc(C(C)C)c1
Potency [2]: inactive | Potency [3]: inactive | Potency [6]: inactive

BrCC(Br)(Br)Br
Potency [3]: inactive | Potency [4]: inactive | outcome [8]: inactive | outcome [5]: inactive | Potency [6]: inactive

c1cc[n+]2c(c1)-c1cccc[n+]1CC2
Potency [7]: 3350 nM (active) | Potency [1]: 3.35 µM (active) | Potency [2]: 2.37 µM (active) | Potency [6]: inactive

CCN1CCC2(CC1)COc1cc3c(cc12)N(C(=O)c1ccc(-c2ccc(-c4nnc(C)o4)cc2C)cc1)CC3
Potency [1]: 1.42 µM (active) | Potency [2]: 1 µM (active) | Potency [3]: 6.38 µM (active) | outcome [5]: inactive

ClC1=C(Cl)[C@]2(Cl)[C@H]3[C@H]([C@@H]4C=C[C@H]3C4)[C@@]1(Cl)C2(Cl)Cl
Potency [1]: inactive | Potency [2]: inactive | Potency [6]: inactive

CCCCCCCc1ccc(O)cc1
Potency [1]: 19.3 µM (active) | Potency [2]: 19.3 µM (active) | Potency [3]: inactive | outcome [8]: inactive | outcome [5]: inactive | Potency [6]: inactive

CC1CCCC1
Potency [7]: inactive | Potency [1]: inactive | Potency [2]: inactive | Potency [6]: inactive

CO/N=C(\C(=O)OC)c1ccccc1CO/N=C(\C)c1cccc(C(F)(F)F)c1
Potency [7]: 344 nM (active) | Potency [1]: 0.273 µM (active) | Potency [2]: 0.273 µM (active) | Potency [6]: 5.45 µM (active)

COP(=O)(OC)Oc1ccc([N+](=O)[O-])cc1
Potency [1]: 61.1 µM (active) | Potency [2]: inactive | Potency [3]: inactive

CCCCC/C=C\C/C=C\C/C=C\C/C=C\CCCC(=O)NCC(=O)O
activity change, negative = cytotoxicity [7]: 16.5% [at 8.52 µM] | activity change, negative = cytotoxicity [2]: 4.36% [at 8.55 µM] | viability change, negative = cytotoxic [6]: -2.98% [at 8.47 µM]

CCC1COC(Cn2cncn2)(c2ccc(Cl)cc2Cl)O1 (stereo not drawn)
Potency [1]: 9.69 µM (active) | Potency [2]: 19.3 µM (active) | Potency [3]: inactive | Potency [6]: inactive

ClC1(Cl)C2(Cl)C3(Cl)C4(Cl)C(Cl)(Cl)C5(Cl)C3(Cl)C1(Cl)C5(Cl)C24Cl (stereo not drawn)
Potency [7]: inactive | Potency [2]: inactive | Potency [3]: inactive | outcome [5]: inactive | Potency [6]: inactive

[O]=[Cr](=[O])([OH])[O][Cr](=[O])(=[O])[OH]
Potency [7]: 21.1 µM (active) [middle of 4 runs] | Potency [3]: 7.83 µM (active) and 21.8 µM (active) | outcome [5]: inactive | Potency [6]: inactive

Cc1ccc2cc3c(ccc4ccccc43)c3c2c1CC3
Potency [1]: inactive | Potency [2]: inactive | Potency [3]: inactive | Potency [6]: inactive

O=S1OCC2C(CO1)C1(Cl)C(Cl)=C(Cl)C2(Cl)C1(Cl)Cl (stereo not drawn)
Potency [1]: 30.7 µM (active) and 34.3 µM (active) | Potency [2]: 48.6 µM (active) and 48.5 µM (active) | Potency [3]: 49 µM (active) | Potency [4]: 38.9 µM (active) and 48.9 µM (active) | outcome [5]: inactive | Potency [6]: inactive

CCCCC(CC)COC(=O)c1ccccc1C(=O)OCC(CC)CCCC (stereo not drawn)
Potency [2]: inactive | Potency [3]: inactive

O=C(O)CCCCCCNC1c2ccccc2CCc2ccccc21
Potency [7]: inactive | Potency [1]: inactive | Potency [2]: inactive | Potency [6]: inactive

CCCCN(CCCC)C(=S)S
Potency [1]: inactive | Potency [3]: inactive | Potency [6]: inactive

O=[N+]([O-])c1cc(C(F)(F)F)c(Cl)c([N+](=O)[O-])c1Nc1ncc(C(F)(F)F)cc1Cl
Potency [7]: 96.9 nM (active) | Potency [1]: 0.137 µM (active) | Potency [2]: 0.137 µM (active) | Potency [6]: 15.4 µM (active)

CCO/N=C(\CC)C1=C(O)CC(c2c(C)cc(C)cc2C)CC1=O (stereo not drawn)
Potency [1]: 51.4 µM (active) | Potency [2]: 62.5 µM (active) | outcome [5]: inactive | Potency [6]: inactive

Oc1cc(Cl)cc(Cl)c1
Potency [1]: 61.8 µM (active) | Potency [2]: 61.8 µM (active)

CNC(=O)O/N=C(\C)C(C)S(C)(=O)=O (stereo not drawn)
Potency [7]: inactive | Potency [2]: inactive | Potency [3]: inactive | Potency [6]: inactive

CCN(CC)C(=S)S
Potency [7]: 2.66 µM (active) and 5.42 µM (active) and 433 nM (active) | Potency [2]: 5.31 µM (active) and 5.42 µM (active) and 486 nM (active)

O=S1(=O)OCC2C(CO1)C1(Cl)C(Cl)=C(Cl)C2(Cl)C1(Cl)Cl (stereo not drawn)
Potency [1]: 10.9 µM (active) | Potency [2]: 27.3 µM (active)

CC1CN1 (stereo not drawn)
Potency [6]: inactive

COP(=S)(OC)Oc1nc(Cl)c(Cl)cc1Cl
Potency [1]: 61.1 µM (active) | Potency [3]: inactive | Potency [6]: inactive

Cc1ccccc1OP(=O)(Oc1ccccc1C)Oc1ccccc1C
Potency [1]: 54.7 µM (active) | Potency [2]: 30.8 µM (active) | Potency [3]: inactive | outcome [5]: inactive | Potency [6]: inactive
